# The panel holds about 83,000 compounds, 20% with a hit somewhere; the sample as a whole holds those more often.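 Assay: single dose, 48 h. Readout: percent growth (0 = no net growth; negative = cell death). Active: <10.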 A number with no mark means an inactive call. Active and inactive are the calls of the source.
# Tested on: CAKI-1 renal
# Assay: NCI-60 one-dose screen, 48 h (100 = growth as untreated, 0 = no growth, -100 = all killed)
# Conditions: 10 µM unless noted
# Procedure: Growth inhibition of the CAKI-1 human tumor cell line is measured as a screen for anti-cancer activity. Cells are grown in 96 well plates and exposed to the test compound for 48 hours. Compounds are tested at a single concentration, which is 10^-5 M for most compounds. The reported endpoint is percent growth (GI% or GIPRCNT), where numbers from 0 - 100% represent growth inhibition, and numbers from -100% - 0 represent cell death. For example, a value of 40 represents 60% growth inhibition. A value of 0 means no net growth occurred over the course of the experiment. A value of -40 indicates 40% of cells at the beginning of the experiment died by the end of the experiment. A value of -100 means all cells are dead at the end of the experiment.
# NCI-60 Human Tumor Cell Lines Screen was performed using the standard one-dose NCI protocol, which is described in more detail at https://dtp.cancer.gov/discovery_development/nci-60/default.htm.
# Compounds with GIPRCNT values below 10 were considered active. Activity score was based on GIPRCNT using the following formula: […]
# Score is 0 for GIPRCNT values of 100 or above, 50 for GIPRCNT values of 0, and 100 for GIPRCNT values of -100.
row,SMILES,growth
1,COC(=O)[C@]12CC[C@@H](C)[C@H](C)[C@@H]1C1=CC[C@@H]3[C@@]4(C)C(C=O)=C[C@@](C)(COS(C)(=O)=O)[C@@H]4C(=O)C[C@@]3(C)[C@]1(C)CC2,53.3%
2,O=c1c2cc(F)ccc2sc2c(Nc3cccnc3)nc3ccccc3c12,69.1%
3,COc1ccc2occ(C3=C(c4c[nH]c5ccccc45)C(=O)N(O)C3=O)c2c1,83.6%
4,Cc1ccc(-c2cc3c(cc2O)C2CCCCC2(N2CCOCC2)O3)cc1 (stereo not given),96%
5,O=C(N=c1oc2ccccc2cc1-c1cc2ccccc2[nH]1)c1ccc(Cl)cc1,56.2%
6,Cc1ccc(N(C(=O)CCc2c[nH]c3ccccc23)[C@H](C(=O)Nc2ccc(Cl)cc2)c2cccc([N+](=O)[O-])c2)cc1,80.5%
7,COc1ccc(-c2nc3sccn3c2-c2cc(-c3cc(OC)c(OC)c(OC)c3)on2)cc1,127%
8,Cc1cc(C(=O)c2ccccc2)c(C)c2c1[nH]c1ccc(Cl)cc12,24.7%
9,C=C(C)[C@@H]1CC=C2c3sc(-c4ccc(C)cc4)nc3C[C@@H](C)[C@]2(C)C1,90.6%
10,COc1ccc2c(c1)O/C(=C/c1ccc(OCC(=O)c3ccccc3)cc1)C2=O,103%
11,COc1cccc(-c2nn(-c3ccccc3)cc2-c2ccnc(NCCCNC(=O)Nc3ccc(Cl)c(Cl)c3)c2)c1,24%
12,COc1ccc2c(c1)O/C(=C\c1cccc(OCC(=O)Nc3nc(C)c(C)s3)c1)C2=O,-82.7% (active)
13,Cc1ccc(S(=O)(=O)n2cc(CNc3ccc(N4CCOCC4=O)cc3)c3ccccc32)cc1,30.4%
14,Cc1ccccc1NC(=O)N/C(N)=N/c1nc(C)c(C)s1,31.1%
15,CC/C=C1/C(=O)C=C[C@@H]1C/C=C\CCCC(=O)O,84.9%
16,CCN(CC)CCCC(C)Nc1c2ccc(Cl)cc2nc2ccc(O)cc12 (stereo not given),70.9%
17,O=C1OC(c2nc3ccccc3s2)=C/C1=C\c1ccc(O)cc1,85.4%
18,Cc1cc(NCCCCNc2ccnc3cc(Cl)ccc23)nc(Nc2ccc(C(=O)N3CCCC3)cc2)n1,97.1%
19,O=c1c2cc(F)ccc2sc2c(NCCCN3CCCC3)nc3ccccc3c12,30.4%
20,CC(=O)n1c(-c2ccc(Cl)cc2)nc2c(c1=O)C(c1ccc(Cl)cc1)c1sc3c(Cl)cccc3c1O2 (stereo not given),7.82% (active)

row,SMILES,growth
1,COc1cccc(-c2nn(-c3ccccc3)cc2-c2ccnc(NCCNC(=O)Nc3ccccc3)c2)c1,64.9%
2,N#CCN1C(=O)C2C3=C(CCCC3)SC2N=C1CN1CCCC1 (stereo not given),104%
3,Cn1c(=O)c2[nH]c(NN)nc2n(C)c1=O,96%
4,COc1ccc(-c2cc(-c3cc(OC)ccc3OC)nc(SCC(=O)c3ccccc3)c2C#N)cc1,95.3%
5,C=CCn1c(C)nc2cc(Nc3nc(Cl)nc4ccccc34)ccc21,87.2%
6,Cc1ccc(S(=O)(=O)N/N=C\c2cc(Cl)ccc2O)cc1,73.9%
7,COCN1CCC2N(COC)CCC3N(COC)CCC1N23 (stereo not given),102%
8,O=C(Nc1ccc(-n2cc(-c3ccncc3)c(-c3ccc(Cl)c(O)c3)n2)cc1)N1CCOCC1,105%
9,N#Cc1c(-c2ccccn2)[nH]c(=S)[nH]c1=O,98.8%
10,C=CCOC1=CC(=O)c2ccccc2C1=O,101%
11,COc1ccc2[nH]c(O)c(C(=Nc3ccc(N(C)C(=O)CN4CCN(C)CC4)cc3)c3ccccc3)c2c1,24.6%
12,N#Cc1nc(C#N)c(Sc2ccccc2)c(Sc2ccccc2)c1Sc1ccccc1,17.7%
13,CC(=O)N1N=C(c2ccc(Nc3nc(Nc4ccc(F)cc4)nc(Nc4ccc(F)cc4)n3)cc2)CC1c1cccc([N+](=O)[O-])c1 (stereo not given),124%
14,N#Cc1c(N)nn(C(=O)c2ccc(NC(=O)c3ccccn3)cc2)c1-c1ccc(Cl)cc1,26%
15,C=C(C)[C@@H]1CC[C@]2(C)[C@H](CC=C3[C@@H]4CC(C)(C)CC[C@]4(C(N)=O)CC[C@]32C)[C@@]1(C)CCC#N,18.4%
16,CCc1ccccc1-n1c(-c2ccc(Cl)cc2)cc(-c2ccc(Cl)cc2)c(C#N)c1=O,90.2%
17,COc1cc(C2CC(=O)Nc3c2c(C)nn3-c2nc3ccccc3[nH]2)c(OC)c(OC)c1OC (stereo not given),43.6%
18,COc1ccc2c(c1)O/C(=C\c1cccc(OCC(=O)Nc3nc4ccccc4s3)c1)C2=O,-88.3% (active)
19,Cn1c(-c2c(N)n(Cc3ccc(C(F)(F)F)cc3)c3nc(C#N)c(C#N)nc23)nc2ccccc21,9.68% (active)
20,CCOc1ccccc1-c1cc(-c2cccs2)c(C#N)c(=O)[nH]1,76.1%
